# In a collection of fitness landscapes (doi:10.1016/j.celrep.2020.107928):
# Whole data set: some 81,000 sequences, median “one-hybrid fitness for binding NBS DNA” near -0.1, cut for the highest 2% near 0.36. Many of the other results were omitted from the sample, so the highest values are more common in it than they were.
# B1: Caulobacter ParB omega fusion; a variant is named by its letters at X, in order, B8GW30 (parent)
# chain: MESVVVGEPGMSEGRRGLGRGLSALLGEVDAAPAQAPGEQLGGSREAPIEILQRNPDQPRRTFREEDLEDLSNSIREKGVLQPILVRPSPDTAGEYQIVAGERAWRAAQRAGLKTVPIMVRELDDLAVLEIGIIENVQRADLNVLEEALSYKVLMEKFERTQENIAQTIGKSXSHVANXMRLLXLPDEVQSYLVSGELTAXHARAIAAAADPVALAKQIIEGGLSVRETEALARKAPNLSAGKSKGGRPPRVKDTDTQALESDLSSVLGLDVSIDHRGSTGTLTITYATLEQLDDLCNRLTRGI
# Variants of: B1
# Test: one-hybrid fitness for binding NBS DNA (the Noc-binding site; scaled: cognate 1, non-cognate 0); higher = stronger binding
# Details: with NBS DNA site
# Method in brief: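 Fitness is the rescaled log change in variant-to-wild-type read ratio, measured by Illumina sequencing of plasmids before and after bacterial one-hybrid selection. The scale puts cognate at 1 and non-cognate at 0. Selection of Caulobacter ParB libraries, four specificity codons randomised, took place in E. coli USO with a HIS3 reporter, site 19 bp from the promoter, over 48 hours at 37°C on M9-minus-histidine with 0.1 mM IPTG and 5 mM 3-AT.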
row,Variant,one-hybrid fitness for binding NBS DNA
1,PHEA,≤ 0.2
2,DNPI,≤ 0.2
3,QTEH,≤ 0.2
4,DRGT,≤ 0.2
5,QRHT,0.789
6,NRGT,≤ 0.2
7,DRHT,≤ 0.2
8,QRDT,0.671
9,NRHT,≤ 0.2
10,QTET,0.439
11,QPET,≤ 0.2
12,QRGT,0.822
13,LHGL,≤ 0.2
14,SEHS,≤ 0.2
15,AWHA,≤ 0.2
16,AGPD,≤ 0.2
17,CCAY,≤ 0.2
18,GPLH,≤ 0.2
19,DGTS,≤ 0.2
20,QRWF,≤ 0.2
21,QRNT,0.822
22,QCET,0.352
23,QRWG,≤ 0.2
24,QRET,0.603

row,Variant,one-hybrid fitness for binding NBS DNA
1,QRYT,0.744
2,DRNT,≤ 0.2
3,QSET,0.253
4,QWNT,≤ 0.2
5,QRWT,0.707
6,DPRH,≤ 0.2
7,TCSP,≤ 0.2
8,EGGL,≤ 0.2
9,QSFQ,≤ 0.2
10,PGPS,≤ 0.2
11,LKHN,≤ 0.2
12,PPQT,≤ 0.2
13,VKFG,≤ 0.2
14,DVTN,≤ 0.2
15,TRRA,0.25
16,LSWG,≤ 0.2
17,KASG,≤ 0.2
18,PNWS,≤ 0.2
19,ISHA,≤ 0.2
20,TEKA,≤ 0.2
21,QILT,0.236
22,QKEH,≤ 0.2
23,QRLT,0.731
24,DRCT,≤ 0.2

row,Variant,one-hybrid fitness for binding NBS DNA
1,QACT,0.363
2,QFRT,0.309
3,QRRT,0.863
4,QRCT,0.806
5,QRLM,0.322
6,QKET,0.391
7,QKES,0.275
8,QRRE,0.346
9,TPVD,≤ 0.2
10,FWLS,≤ 0.2
11,STAF,≤ 0.2
12,DGKR,≤ 0.2
13,RSDQ,≤ 0.2
14,NRPR,≤ 0.2
15,VFEC,≤ 0.2
16,SCLN,≤ 0.2
17,QFST,≤ 0.2
18,QIQT,0.283
19,NRST,≤ 0.2
20,DRQT,≤ 0.2
21,QRQT,0.755
22,QRST,0.772
23,TYAY,≤ 0.2
24,MPCT,≤ 0.2

row,Variant,one-hybrid fitness for binding NBS DNA
1,SIMW,≤ 0.2
2,VASM,≤ 0.2
3,GSLP,≤ 0.2
4,QIIS,≤ 0.2
5,QIRS,0.539
6,QIRD,≤ 0.2
7,QIYS,0.27
8,QIRH,0.44
9,QIRP,≤ 0.2
10,RWRF,≤ 0.2
11,LTWA,≤ 0.2
12,KKKG,≤ 0.2
13,AEER,≤ 0.2
14,QAVT,0.296
15,QPKT,0.201
16,QCKT,0.778
17,QLKT,0.673
18,QIVT,0.236
19,QIKT,0.574
20,QAKT,0.692
21,QWKT,0.25
22,QLVT,0.276
23,LDLK,≤ 0.2
24,AVEL,≤ 0.2

row,Variant,one-hybrid fitness for binding NBS DNA
1,SLSN,≤ 0.2
2,QFKT,0.388
3,QHIT,0.349
4,QHKT,0.732
5,QFYT,≤ 0.2
6,QFVT,≤ 0.2
7,QSKT,0.699
8,QEKT,≤ 0.2
9,QHVT,0.327
10,QSVT,0.328
11,WSSW,≤ 0.2
12,LFHV,≤ 0.2
13,YELS,≤ 0.2
14,IALF,≤ 0.2
15,ESMD,≤ 0.2
16,RSFQ,≤ 0.2
17,RRDH,0.371
18,RRND,≤ 0.2
19,RRDN,≤ 0.2
20,RRNP,≤ 0.2
21,RRNN,0.493
22,RCDH,≤ 0.2
23,RRNH,0.63
24,RCNN,≤ 0.2

row,Variant,one-hybrid fitness for binding NBS DNA
1,ANST,≤ 0.2
2,CRRH,≤ 0.2
3,RNTT,0.215
4,DAPG,≤ 0.2
5,GCTC,≤ 0.2
6,QTHI,0.228
7,QNEM,≤ 0.2
8,WTRW,≤ 0.2
9,TLWY,≤ 0.2
10,RRFT,0.777
11,RRAC,0.328
12,RRFQ,0.267
13,RRAT,0.782
14,RRAF,≤ 0.2
15,RRFG,0.279
16,SIPE,≤ 0.2
17,IQKV,≤ 0.2
18,PDCE,≤ 0.2
19,FSMS,≤ 0.2
20,QQNT,0.596
21,QQNP,≤ 0.2
22,QQDT,0.428
23,KQDT,≤ 0.2
24,QQDF,≤ 0.2

row,Variant,one-hybrid fitness for binding NBS DNA
1,QQNN,0.231
2,VNKV,≤ 0.2
3,GVQT,≤ 0.2
4,RNWC,≤ 0.2
5,AVGK,≤ 0.2
6,QCNA,0.369
7,QWGA,≤ 0.2
8,QTGA,0.466
9,QHHA,0.238
10,QTYA,0.427
11,QPNA,≤ 0.2
12,QTHA,0.441
13,QLHA,≤ 0.2
14,QTLA,0.329
15,QTPA,≤ 0.2
16,QSNA,0.308
17,QMGA,0.253
18,LHCQ,≤ 0.2
19,VMLE,≤ 0.2
20,LRND,≤ 0.2
21,AEHT,≤ 0.2
22,QSCA,≤ 0.2
23,QLQA,0.204
24,QTSA,0.397

row,Variant,one-hybrid fitness for binding NBS DNA
1,QTFA,0.301
2,QTQA,0.432
3,QTAA,0.44
4,QKAA,0.319
5,QCCA,0.326
6,QASA,≤ 0.2
7,QTCA,0.378
8,QCSA,0.302
9,QDQA,≤ 0.2
10,SFSC,≤ 0.2
11,PSTY,≤ 0.2
12,KYQS,≤ 0.2
13,AEHP,≤ 0.2
14,CVMI,≤ 0.2
15,VVAR,≤ 0.2
16,NSNP,≤ 0.2
17,SNRD,≤ 0.2
18,YAHR,≤ 0.2
19,QTRA,0.712
20,QTIA,0.224
21,QTKA,0.708
22,QTVA,0.317
23,QPAA,≤ 0.2
24,QAWA,≤ 0.2

row,Variant,one-hybrid fitness for binding NBS DNA
1,QTWA,0.367
2,QCAA,0.393
3,NTKA,≤ 0.2
4,QSAA,0.273
5,QCWA,0.205
6,QTMA,0.32
7,NGIG,≤ 0.2
8,PFPE,≤ 0.2
9,GKAT,≤ 0.2
10,ATEG,≤ 0.2
11,TRRP,≤ 0.2
12,HLQN,≤ 0.2
13,QPTA,≤ 0.2
14,QKNA,0.378
15,QTNA,0.505
16,QLNA,0.219
17,QCTA,0.326
18,QKDA,≤ 0.2
19,QTTA,0.399
20,QINA,0.21
21,QTDA,0.255
22,ISCK,≤ 0.2
23,MLLV,≤ 0.2
24,LQRF,≤ 0.2

row,Variant,one-hybrid fitness for binding NBS DNA
1,HHLI,≤ 0.2
2,LHQS,≤ 0.2
3,RSNH,0.223
4,RIDR,≤ 0.2
5,RSNR,0.526
6,RPNR,≤ 0.2
7,RINR,0.524
8,RWNR,0.436
9,RINH,≤ 0.2
10,RFNR,0.325
11,RWDR,≤ 0.2
12,RWYR,≤ 0.2
13,RSDR,≤ 0.2
14,RCNR,0.586
15,GSSG,≤ 0.2
16,PGTF,≤ 0.2
17,LPSK,≤ 0.2
18,PGGS,≤ 0.2
19,RQIG,≤ 0.2
20,MIKI,≤ 0.2
21,NGIR,≤ 0.2
22,FGEY,≤ 0.2
23,RHNN,≤ 0.2
24,RHDR,0.216

row,Variant,one-hybrid fitness for binding NBS DNA
1,RHNR,0.539
2,NDST,≤ 0.2
3,SAPN,≤ 0.2
4,YTYC,≤ 0.2
5,NRRR,0.251
6,QRSG,0.339
7,DRYR,≤ 0.2
8,QRSF,0.262
9,DRRR,0.215
10,QRRR,1.1
11,NRYR,≤ 0.2
12,QRYR,0.924
13,QRQL,0.255
14,QRQR,0.987
15,QRSR,0.997
16,NRQR,≤ 0.2
17,RCHV,≤ 0.2
18,LHEL,≤ 0.2
19,TCPE,≤ 0.2
20,KYMS,≤ 0.2
21,QRLQ,0.327
22,QRLR,0.945
23,QRCR,0.981
24,DRCR,≤ 0.2

row,Variant,one-hybrid fitness for binding NBS DNA
1,QRGR,1.04
2,QRDR,0.679
3,NRGR,≤ 0.2
4,QDCR,≤ 0.2
5,QRLF,0.238
6,DRGR,≤ 0.2
7,DAMG,≤ 0.2
8,RDCF,≤ 0.2
9,SWLF,≤ 0.2
10,THYV,≤ 0.2
11,EPRD,≤ 0.2
12,AGTM,≤ 0.2
13,AMGA,≤ 0.2
14,QRHR,1.06
15,QRNR,1.03
16,DRHR,≤ 0.2
17,NRHR,≤ 0.2
18,NRNR,≤ 0.2
19,DRNR,≤ 0.2
20,TTSN,≤ 0.2
21,DLQW,≤ 0.2
22,DYWR,≤ 0.2
23,QHAH,≤ 0.2
24,QHAR,0.523

row,Variant,one-hybrid fitness for binding NBS DNA
1,QHFR,0.408
2,QHAN,≤ 0.2
3,QHFS,≤ 0.2
4,QHFN,≤ 0.2
5,GISW,≤ 0.2
6,ACMF,≤ 0.2
7,RFMI,≤ 0.2
8,EHLG,≤ 0.2
9,SCYH,≤ 0.2
10,MRMG,≤ 0.2
11,RYRT,0.664
12,RYPT,≤ 0.2
13,RYLT,0.366
14,RYKT,0.604
15,RYVT,0.229
16,RYLH,≤ 0.2
17,RYYT,0.349
18,RYNT,0.514
19,RYWT,0.281
20,RYLD,≤ 0.2
21,RYNP,≤ 0.2
22,RYDT,0.204
